From PubChem BioAssay AID1347072 (National Center for Advancing Translational Sciences (NCATS), 2019)
Out of some 44,000 compounds screened, fewer than 10 were called active. Not shown: some 2% with an inconclusive outcome. Only a sample is shown. Values without a mark were called inactive. Calls follow the shape of the dose curve; as a rule, active = well fitted curve in the direction sought with a large enough effect; inconclusive = small, poorly fitted or top-dose-only effect, or another doubt; inactive = no such curve, though single readings can be large or run the other way.

target: Galactokinase (Homo sapiens) (UniProt P51570); experiment: qHTS Assay for Inhibitors of Human Galactokinase (GALK): NCGC Sytravon Library Screen; conditions: recombinant GALK, Kinase-Glo ATP luminescence, 1 h; series mostly up to 57.5 µM; activity, negative = inhibition: at the top concentration;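 also: plate controls were full GALK reaction for no effect and reaction lacking GALK for full effect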
Sequence (P51570 whole entry, looked up): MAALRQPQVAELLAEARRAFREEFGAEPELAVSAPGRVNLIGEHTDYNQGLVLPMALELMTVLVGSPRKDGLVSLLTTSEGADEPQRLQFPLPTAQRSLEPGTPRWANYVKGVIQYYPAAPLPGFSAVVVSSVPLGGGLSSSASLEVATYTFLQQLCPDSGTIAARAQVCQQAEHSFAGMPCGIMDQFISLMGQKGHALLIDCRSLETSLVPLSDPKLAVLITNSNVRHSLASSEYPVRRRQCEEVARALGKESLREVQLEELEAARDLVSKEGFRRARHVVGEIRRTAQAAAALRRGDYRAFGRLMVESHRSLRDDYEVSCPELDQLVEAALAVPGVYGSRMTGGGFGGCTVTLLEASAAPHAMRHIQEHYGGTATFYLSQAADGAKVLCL
Excerpt: Inherited deficiency of galactose-1-phosphate uridyltransferase (GALT) can result in a potentially lethal disorder called Classic Galactosemia (OMIM 230400). Several lines of evidence indicate that an elevated level of galactose-1-phosphate (gal-1-p), the product of galactokinase (GALK), is a major, if not sole, pathogenic mechanism in patients with classic galactosemia. Therefore, finding inhibitors of GALK is a potential novel therapy for this inherent metabolic disease and is the long term goal of this project. This screen is run against the NCGC Sytravon compound library collection. GALK (provided by Kent Lai) was assayed using ATP and D-(+)-Galactose (Sigma-Aldrich cat# G0750) as substrates. Promega Kinase-Glo Plus technology was used to detect kinase activity. Reactions with and without GALK were used as negative and positive controls together with Protein Tyrosine Phosphatase CD45 inhibitor (EMD Bioscience cat# 540215) which is shown to inhibit GALK activity. Decrease in activity corresponds to inhibition of the enzyme is the desired outcome for this assay. NIH Molecular Libraries Probe Production Network [MLPCN] NIH Chemical Genomics Center [NCGC] Grant: R03 MH085689-01 PI Name: Kent Lai Ph.D., University of Utah
NCGC Assay Protocol Summary: Three uL/well of ATP-buffer solution (35 uM ATP, 20mM HEPES pH8.0, 5 mM MgCl2, 60 mM NaCl, 1 mM DTT, 0.01% BSA final concentration) was dispensed into 1536-well, assay plates (Greiner, solid white medium-binding plates) with Aurora Discovery BioRAPTR Flying Reagent Dispenser (FRD; Beckton-Dickenson). Compound solution (23 nL) was transferred to the assay plate using the Kalypsys 1536-pin tool. One uL/well GALK-galactose solution (5 nM GALK, 100 uM galactose, 20 mM HEPES pH8.0, 5 mM MgCl2, 60 mM NaCl, 1 mM DTT, 0.01% BSA final concentration) was then added using the FRD yielding a total kinase reaction volume of 4 uL/ well. After 1 hour of room temperature incubation, 4 uL Kinase-Glo Plus reagent was added for a final assay volume of 8 uL/ well. Luminescence was detected with the ViewLux plate reader (Perkin Elmer, Waltham, MA) after 10 min incubation using a 1 sec exposure time and 2x binning.

Point of comparison: Cc1sc2ncn(CC(=O)N3CCN(c4ccc(F)cc4)CC3)c(=O)c2c1S(=O)(=O)N1CCN(c2ncccn2)CC1, “activity, negative = inhibition” value 0.246%. Against it:
- O=S(=O)(NCC(c1ccco1)N1CCOCC1)c1cc(F)ccc1F (stereo unspecified) — lower, -5.26%
- COc1ccc(-c2nc(C)c(CCNC(=O)c3ccc(C(F)(F)F)cc3)s2)cc1OC — lower, -7.93%
- CCOC(=O)c1cccc(NC(=O)C(Cc2ccccc2)NS(=O)(=O)c2cccc3nsnc23)c1 (stereo unspecified) — higher, 7.9%
- Cc1ccccc1Nc1nn2c(=O)c3ccc(C(=O)NCCc4ccc(Cl)cc4)cc3nc2s1 — higher, 0.366%
- CCOc1ccc(C(=O)N2CCN(CCc3ccccn3)CC2)cc1 — higher, 0.691%
- COc1ccccc1CNCc1ccc(C(=O)O)s1 — lower, -3.41%
- COc1ccccc1CNC(=O)c1ccccc1NC(=O)c1nsc2ccccc12 — lower, -9.67%
- COc1ccc(OC)c(NC(=O)/C=C/c2ccc(C)o2)c1 — higher, 2.78%
- Cc1ccc(CNC(=O)CCC(=O)N2Cc3ccccc3Oc3ncccc32)cc1 — lower, -0.764%
- Cc1nn(CC(=O)NCCc2ccccc2)c(=O)c2c1sc1ccccc12 — lower, -10.7%
- COc1ccc(OC)c(NC(=O)CN2CCCN(Cc3cc(C)ccc3C)S2(=O)=O)c1 — higher, 1.05%
- O=C(NCCCN1CCN(c2cccc(Cl)c2)CC1)c1nnc(Cc2ccc(F)cc2Cl)o1 — higher, 0.501%
- CC1=C(c2ccc(C)c(C)c2)S(=O)(=O)NC1=NCc1ccccc1Cl — higher, 3.69%
- COc1ccc(S(=O)(=O)NCCc2cc3ccc(C)c(C)c3[nH]c2=O)cc1 — higher, 1.2%
- CCc1cccc(C)c1Nc1c(-c2ccc(N(C)C)cc2)nc2ncccn12 — higher, 1.49%
- COc1ccc(NC(=O)Cn2c(=O)n(Cc3ccc(C(=O)NCc4ccccc4Cl)cc3)c(=O)c3ccccc32)cc1 — higher, 1.58%
- CCC(=O)Nc1ccc2nc(SCC(=O)N3CCc4ccccc43)sc2c1 — higher, 1.4%
- Cc1ccc(-n2c3nc(=O)[nH]c(=O)c-3cc3c(Cl)cccc32)cc1 — lower, -0.166%
- Cc1ccc(SCC(=O)Nc2ccc3oc(-c4ccccc4C)nc3c2)cc1 — lower, -12.2%
- COc1ccc(NC(=O)CSc2nc3ccccc3n2CC(=O)N2CCCCC2C)cc1 (stereo unspecified) — lower, -1.23%
- CCOc1ccc(CCNC(=O)CSc2cc(=O)n(C)c3ccc(Cl)cc23)cc1OCC — lower, 0.0807%
- O=C(Cn1c(=O)n(Cc2ccccc2)c(=O)c2sc3ccccc3c21)Nc1ccccc1F — higher, 5.92%
- Cc1cccc2c(=O)cc(CSc3ccccc3NC(=O)C(C)C)[nH]c12 — lower, -0.731%
- COc1cc(OC)c(OC)cc1/C=C/c1nc2cc3ccccc3cc2c(=O)n1-c1ccc(F)c(Cl)c1 — lower, -0.852%
- Cc1ccc(C(=O)Nc2nc(-c3ccccc3)ns2)cc1 — lower, 0.054%
- Cc1ccc(C)c(Cn2c(=O)n(CCC(=O)NCc3ccc4c(c3)OCO4)c(=O)c3sccc32)c1 — lower, -5.4%
- Cc1ccc(CNS(=O)(=O)c2ccc(C(=O)N(C)C)s2)cc1 — higher, 2.1%
- O=C(NCc1ccc2c(c1)CCN2C(=O)c1ccccc1)Nc1cc(F)ccc1F — lower, -8.63%
- CN(C(=O)CSc1nc2ccccc2n1Cc1ccccc1C#N)c1ccccc1 — lower, -3.63%
- CCCn1c2ccccc2c2cnn(CC(=O)NCC3CCN(Cc4ccc(C)cc4)CC3)c(=O)c21 — lower, 0.1%
- COc1ccc(-c2noc(CSc3nnc(-c4ccccc4)n3-c3ccc(F)cc3)n2)c(OC)c1 — higher, 3.13%
- Cc1nnc(NC(=O)CSc2nc3c([nH]c4ccccc43)c(=O)n2-c2cccc(Cl)c2)s1 — lower, -7.52%
- CCOc1ccc(CCNC(=O)c2cc3c(=O)n(C)c4ccccc4c3n2C)cc1 — higher, 1.83%
- O=C(CSc1nc2c(c(=O)[nH]1)CN(Cc1ccc(F)cc1)CC2)Nc1ccccc1Cl — higher, 3.32%
- O=C(Cc1ccc(Cl)cc1)NCC(c1cccs1)S(=O)(=O)c1ccc(Cl)cc1 (stereo unspecified) — lower, 0.239%
- O=C(Nc1ccc(Br)cc1)c1ccc(Br)c(S(=O)(=O)NCc2ccccc2)c1 — higher, 0.305%
- Cc1ccc(-c2cn3c(n2)sc2cc(C(=O)NCc4cccs4)ccc23)c(C)c1 — higher, 4.3%
- CCc1ccccc1NC(=O)c1ccc(F)c(S(=O)(=O)NC2CCCCCC2)c1 — higher, 1.07%
- CCc1cccc(NC(=O)CSc2nccn2C)c1 — lower, -2.55%
- COc1ccc(CCNc2ncnc3c2cnn3-c2ccc(C)cc2)cc1 — higher, 0.59%
- Cc1cccc(-c2nc(SCc3ccc(Br)cc3)n3[nH]c(=O)cc3n2)c1 — higher, 4.56%
- CC(CCCc1ccccc1)NC(=O)c1nn(-c2ccc(Cl)cc2)nc1CO (stereo unspecified) — higher, 2.68%
- COc1ccc(CNc2nc(-c3ccc(Cl)cc3)cc(C(F)(F)F)n2)cc1 — lower, -1.42%
- CCn1cc(CCC(=O)NCc2ccc(F)cc2)c2ccccc21 — higher, 3.15%
- CCN(c1ccc(Cl)cc1)S(=O)(=O)c1nnc(NC(=O)c2ccco2)s1 — higher, 1.43%
- CCc1nn(CC(=O)Nc2cccc(C)c2C)c(=O)c2cc3sccc3n12 — lower, -10.4%
- Cc1c(Cl)cccc1NC(=O)C1CCCN(C(=O)c2cnn(-c3ccccc3)c2-n2cccc2)C1 (stereo unspecified) — higher, 5.36%
- CCc1ccccc1OCCSc1nc(-c2cccs2)nc2cc(=O)[nH]n12 — lower, -3.94%
- COc1ccc2cc(-c3nc(Cl)c4c5c(sc4n3)CC(C)CC5)c(=O)oc2c1 (stereo unspecified) — higher, 7.47%
- Cc1ccc2cccc(NC(=O)C(C)Oc3ccc(C)c(C)c3)c2n1 (stereo unspecified) — higher, 2.77%
- CCCCc1nn2c(=O)cc(COC(=O)c3ccccc3NC(=O)C(C)(C)C)nc2s1 — lower, 0.0179%
- O=C(CSc1nc(=O)[nH]c2c1CCCC2)Nc1cc(C(F)(F)F)ccc1Cl — lower, -1.93%
- CC(NC(=O)c1cc2c(=O)n3ccccc3nc2n(C(C)C)c1=N)c1ccccc1 (stereo unspecified) — higher, 16.3%
- COc1ccccc1CNS(=O)(=O)c1cc(Br)cc2c1N(C(C)=O)C(C)C2 (stereo unspecified) — lower, -5.64%
- Cn1c(=O)cc(OCC(=O)N2CCN(c3ccccc3F)CC2)c2ccccc21 — lower, 0.123%
- COc1ccc(CNC(=O)CCc2c(C)nn(-c3ccc(N4CCCC4)nn3)c2C)cc1 — lower, -0.105%
- O=S(=O)(NCCS(=O)(=O)N1CCN(c2ccccc2)CC1)c1ccc(Cl)cc1 — higher, 2.24%
- CCCN1CCN(CCCNC(=O)c2ccc3nc(Cc4ccccc4)oc3c2)CC1 — lower, -0.181%
- CCN(Cc1ccccc1)C(=O)c1cn(-c2cccc(OC)c2)c(=O)c2ccccc12 — higher, 0.495%
- COc1ccc(NS(=O)(=O)c2cc3c4c(c2)CC(=O)N4CCC3)cc1Cl — lower, 0.222%
- CC(=O)N1CCCc2ccc(NS(=O)(=O)c3ccc(F)cc3F)cc21 — higher, 0.29%
- CCc1nc(-c2cc(S(=O)(=O)N3CCN(c4ccc(OC)cc4)CC3)ccc2OC)no1 — higher, 3.93%
- Cc1ccc(NC(=O)Cn2c(=O)n(-c3ccccc3)c(=O)c3c4c(sc32)CCCC4)cc1 — higher, 6.16%
- COc1cccc(CNC(=O)CN2C(=O)CCc3cc(S(=O)(=O)N4CCOCC4)ccc32)c1 — lower, -0.942%
- C#CCOc1ccc(C2CC(=O)Nc3c2c(C)nn3-c2nc(C)cc(C)n2)cc1 (stereo unspecified) — lower, -0.329%
- Cc1cccc(NC(c2cccc(F)c2)c2ccc3ccc(C)nc3c2O)n1 (stereo unspecified) — lower, -1.92%
- O=C(CCS(=O)(=O)c1cc(Br)cc2c1N(C(=O)C1CC1)CC2)Nc1ccc(Br)cc1F — higher, 1.92%
- CCOC(=O)c1ccc(N2C(=O)c3n[nH]c(-c4ccco4)c3C2c2ccc(O)cc2)cc1 (stereo unspecified) — higher, 0.26%
- O=C(CC1Oc2ccc(Cl)cc2NC1=O)NCc1ccccc1 (stereo unspecified) — lower, -9.65%
- COc1ccc(-n2c(C)nc3c(cnn3-c3ccc(F)cc3)c2=O)cc1 — higher, 6.98%
- COc1ccc(CCN2C(=O)N(c3cccc(OC)c3)C(=O)C2CC(=O)Nc2ccccc2)cc1 (stereo unspecified) — higher, 4.98%
- COc1ccc(CCNC(=O)CCc2c(C)nc3c(c(C)nn3-c3ccc(C)c(C)c3)c2C)c(OC)c1OC — lower, -1.7%
- O=C1CCCc2cc(S(=O)(=O)N3CCCC(C(=O)NCc4ccccc4)C3)ccc2N1 (stereo unspecified) — higher, 0.641%
- COc1ccccc1NC(=O)CSc1oc(-c2ccco2)nc1S(=O)(=O)c1ccc(Br)cc1 — lower, -0.198%
- O=C(CSc1cn(CC(=O)N2CCOCC2)c2ccccc12)Nc1ccccc1 — lower, -10.9%
- CCCNc1ncnc2c1c(-c1ccccc1)cn2-c1ccc(OCC)cc1 — lower, -0.973%
- COc1cccc(CNC(=O)c2ccc3c(c2)sc2nc(-c4cccc(OC)c4)cn23)c1 — higher, 1.05%
- COc1ccc(NC(=O)N2CCCn3nc(C)cc32)cc1OC — higher, 1.03%
- CC(C)c1ccc(NC(=O)Cn2c3ncccc3c(=O)n2-c2ccccc2)cc1 — lower, -0.715%
- Cc1cn(C)c(CC(=O)NCc2ccc(Cl)cc2)c1C(=O)O — lower, -2.28%
- O=C(NCc1ccccc1)C1CCN(S(=O)(=O)c2ccc3[nH]c(=O)ccc3c2)CC1 — higher, 2.14%
- Cc1cc(C)c(NC(=O)CCc2c(C)nc3c(c(C)nn3C(C)(C)C)c2C)c(C)c1 — higher, 0.89%
- CCOC(=O)c1ccc(NC(=O)CSc2nc3c([nH]c4ccccc43)c(=O)n2C)cc1 — lower, -9.08%
- COc1cccc(NC(=O)c2csnn2)c1 — lower, -5.21%
- CCc1nc2c(cnn2-c2ccc(C)cc2)c(=O)n1-c1ccc(C)cc1 — higher, 8.26%
- CCC1(C)CC(=O)c2c(ccc3oc(C(=O)Nc4ccc(C(C)=O)cc4)c(C)c23)O1 (stereo unspecified) — lower, -4.05%
- COc1ccc2oc(-c3ccc(C)c(NC(=O)c4sc5ccccc5c4Cl)c3)nc2c1 — lower, -14.9%
- CCOC(=O)Cn1c(=O)n(-c2ccccc2OC)c2nc(-c3cccc(F)c3)nc(C(N)=O)c21 — higher, 0.826%
- Cc1ccc(NC(=O)c2cn3c4c(ccc(Cl)c4c2=O)OC(C)C3)cc1C (stereo unspecified) — lower, -3.8%
- CCCCS(=O)(=O)c1oc(-c2cccs2)nc1S(=O)(=O)c1ccccc1 — higher, 3.76%
- O=C(CSc1ncc(CO)n1Cc1ccc(F)cc1)NCc1ccco1 — lower, -0.478%
- CNc1ccc(-c2nc(-c3ccccc3C)no2)cc1[N+](=O)[O-] — lower, -1.05%
- CCc1ccccc1NC(=O)Cn1c(=O)n(-c2cccc(C)c2)c(=O)c2c1c1cc(OC)ccc1n2C — higher, 3.81%
- CCOC(=O)c1c(S(=O)(=O)N2CCCC(C(=O)NCc3cccc(C)c3)C2)c(C)n(C)c1C (stereo unspecified) — higher, 3.27%
- CCOc1ccccc1NC(=O)c1ccc2c(c1)CCN2S(=O)(=O)c1ccc(C)cc1 — higher, 2.78%
